This experiment has as its system Trichoderma virens ATCC 9645. The experiment in a line: growth yield (OD600) with compound + IPBC relative to untreated control; higher = less growth inhibition. The conditions noted are these: compound concentration: 100 uM, IPBC concentration: 200 ng/ml. The procedure, abridged: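 Library compounds (100 μM final), with or without a co-applied biocide (200 ng ml^−1), were added to 100 μl aliquots of Trichoderma virens ATCC 9645 spores at 15,000 spores ml^−1 in potato dextrose broth. Cultures were grown at 30 °C in 96-well plates, and OD600 was measured at 40 h and 72 h. Each growth value is a mean of duplicate screens, expressed relative to the control with neither agent.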

From the supplement of paper PMC8007513 come the findings set out here.

Each structure is given as a SMILES string. Where a name gives a salt, the structure may show the parent alone. ± gives the standard error. The campaign covered roughly 1,300 compounds. About 130 (10%) showed an effect of 50% or more. The sample as a whole holds a higher share of strong results than the screen did.

Take `CC(Cc1cccc(C(F)(F)F)c1)NCCOC(=O)c1ccccc1` (stereo not drawn) [Benfluorex] + CCCCNC(=O)OCC#CI [3-iodo-2-propynyl butylcarbamate (IPBC)]: the growth yield runs as follows: (40 h) 56.4 ± 1.8%; (72 h) 81.8 ± 1.5%.
Consider `Cc1cccc(Nc2ccncc2S(=O)(=O)NC(=O)NC(C)C)c1` [Torsemide] + CCCCNC(=O)OCC#CI [3-iodo-2-propynyl butylcarbamate (IPBC)], for which the growth yield by setting is: (40 h) 95.3%; (72 h) 114 ± 17%.
As for `CNCC[C@@H](Oc1cccc2ccccc12)c1cccs1` [(R)-Duloxetine hydrochloride] + CCCCNC(=O)OCC#CI [3-iodo-2-propynyl butylcarbamate (IPBC)], the growth yield by setting is: (40 h) 61.6 ± 3.8%; (72 h) 90.3 ± 0.1%.
Take `O=C(O)CCCC[C@@H]1SC[C@@H]2NC(=O)N[C@@H]21` [Biotin] + CCCCNC(=O)OCC#CI [3-iodo-2-propynyl butylcarbamate (IPBC)]: the growth yield came out at 85.3 ± 3.3% (40 h) and 91.03 ± 0.84% (72 h).
In the same order, the values of `C=C1C[C@@H]2[C@H](CC[C@]3(C)C(=O)CC[C@@H]23)[C@@]2(C)C=CC(=O)C=C12` [Exemestane] + CCCCNC(=O)OCC#CI [3-iodo-2-propynyl butylcarbamate (IPBC)] are 63.5 ± 0.64% and 77.6 ± 1.5%.
In the same order, the values of `CCOc1cc(CC(=O)N[C@@H](CC(C)C)c2ccccc2N2CCCCC2)ccc1C(=O)O` [Repaglinide] + CCCCNC(=O)OCC#CI [3-iodo-2-propynyl butylcarbamate (IPBC)] are 104 ± 7.3% and 104 ± 4.8%.
The matching figures for `CN1CCN(C(c2ccccc2)c2ccc(Cl)cc2)CC1` (stereo not drawn) [Chlorcyclizine hydrochloride] + CCCCNC(=O)OCC#CI [3-iodo-2-propynyl butylcarbamate (IPBC)]: 76.9 ± 1.6% and 91.6 ± 2.6%.
With `Cc1cccc(CN2CCN(C(c3ccccc3)c3ccc(Cl)cc3)CC2)c1` (stereo not drawn) [Meclozine dihydrochloride] + CCCCNC(=O)OCC#CI [3-iodo-2-propynyl butylcarbamate (IPBC)], the growth yield runs as follows: (40 h) 3.02 ± 1.1%; (72 h) 3.78 ± 0.63%.
The matching figures for `CN1CCCN(C(c2ccccc2)c2ccc(Cl)cc2)CC1` (stereo not drawn) [Homochlorcyclizine dihydrochloride] + CCCCNC(=O)OCC#CI [3-iodo-2-propynyl butylcarbamate (IPBC)]: 58.5 ± 2.2% and 89.9 ± 1.6%.
The matching figures for `O=C(Nc1ccccc1)OCC(CN1CCCCC1)OC(=O)Nc1ccccc1` (stereo not drawn) [Diperodon hydrochloride] + CCCCNC(=O)OCC#CI [3-iodo-2-propynyl butylcarbamate (IPBC)]: 77.4 ± 4.3% and 96.9 ± 1.7%.
Take `CCC1(c2cccc(O)c2)CCCCN(C)C1` (stereo not drawn) [Meptazinol hydrochloride] + CCCCNC(=O)OCC#CI [3-iodo-2-propynyl butylcarbamate (IPBC)]: the growth yield stood at 89.7 ± 3.6% (40 h) and 92.5 ± 2.7% (72 h).
In the same order, the values of `O=C(O)c1cn(-c2ccc(F)cc2)c2cc(N3CCNCC3)c(F)cc2c1=O` [Sarafloxacin] + CCCCNC(=O)OCC#CI [3-iodo-2-propynyl butylcarbamate (IPBC)] are 81.2 ± 6.8% and 98.2 ± 5.5%.
The matching figures for `O=c1[nH]c2ccccc2n1CCCN1CCC(n2c(=O)[nH]c3cc(Cl)ccc32)CC1` [Domperidone] + CCCCNC(=O)OCC#CI [3-iodo-2-propynyl butylcarbamate (IPBC)]: 63.5 ± 2.9% and 91.8 ± 2.4%.
The matching figures for `O=C1NCCN1CCN1CCC(c2cn(-c3ccc(F)cc3)c3ccc(Cl)cc23)CC1` [Sertindole] + CCCCNC(=O)OCC#CI [3-iodo-2-propynyl butylcarbamate (IPBC)]: 5.24 ± 0.79% and 3.46 ± 0.1%.
As to `CCNCC(O)c1cccc(O)c1` (stereo not drawn) [Etilefrine hydrochloride] + CCCCNC(=O)OCC#CI [3-iodo-2-propynyl butylcarbamate (IPBC)], the growth yield is 96.9 ± 3.5% (40 h) and 98.1 ± 2.4% (72 h).
In the same order, the values of `CC(=O)OCC(=O)[C@@]1(O)CC[C@H]2[C@@H]3CCC4=CC(=O)C=C[C@]4(C)[C@@]3(F)[C@@H](O)C[C@@]21C` [Isoflupredone acetate] + CCCCNC(=O)OCC#CI [3-iodo-2-propynyl butylcarbamate (IPBC)] are 87.8 ± 2.1% and 91.7 ± 1.1%.
With `CN(Cc1ccc(C(C)(C)C)cc1)Cc1cccc2ccccc12` [Butenafine Hydrochloride] + CCCCNC(=O)OCC#CI [3-iodo-2-propynyl butylcarbamate (IPBC)], the growth yield by setting is: (40 h) 4.13%; (72 h) 2.73%.
In the case of `C#CCN(C)Cc1ccccc1` [Pargyline hydrochloride] + CCCCNC(=O)OCC#CI [3-iodo-2-propynyl butylcarbamate (IPBC)], the growth yield by setting is: (40 h) 89.3 ± 4.5%; (72 h) 95.5 ± 2.4%.
The matching figures for `CN(C/C=C/c1ccccc1)Cc1cccc2ccccc12` [Naftifine hydrochloride] + CCCCNC(=O)OCC#CI [3-iodo-2-propynyl butylcarbamate (IPBC)]: 13.2 ± 3% and 50 ± 2.2%.
The matching figures for `c1ccc2c(CC3=NCCN3)cccc2c1` [Naphazoline hydrochloride] + CCCCNC(=O)OCC#CI [3-iodo-2-propynyl butylcarbamate (IPBC)]: 87 ± 1.9% and 91.9%.
In the same order, the values of `CN(C/C=C/C#CC(C)(C)C)Cc1cccc2ccccc12` [Terbinafine] + CCCCNC(=O)OCC#CI [3-iodo-2-propynyl butylcarbamate (IPBC)] are 3.18 ± 0.64% and 2.94 ± 0.42%.
Consider `OC(CCN1CCCCC1)(c1ccccc1)C1CCCCC1` (stereo not drawn) [Trihexyphenidyl-D,L Hydrochloride] + CCCCNC(=O)OCC#CI [3-iodo-2-propynyl butylcarbamate (IPBC)], for which the growth yield runs as follows: (40 h) 101 ± 16%; (72 h) 102 ± 8.6%.
In the case of `COC(=O)Nc1nc2cc(C(=O)c3cccs3)ccc2[nH]1` [Nocodazole] + CCCCNC(=O)OCC#CI [3-iodo-2-propynyl butylcarbamate (IPBC)], the growth yield (40 h) stood at 107 ± 2.9% and the growth yield (72 h) is 109 ± 1.1%.
In the case of `CN(C)CCCOc1nn(Cc2ccccc2)c2ccccc12` [Benzydamine hydrochloride] + CCCCNC(=O)OCC#CI [3-iodo-2-propynyl butylcarbamate (IPBC)], the growth yield by setting is: (40 h) 65.8 ± 2.2%; (72 h) 88.4 ± 2.2%.
In the same order, the values of `CC(=O)Nc1ccc(O)cc1` [Acetaminophen] + CCCCNC(=O)OCC#CI [3-iodo-2-propynyl butylcarbamate (IPBC)] are 105 ± 20% and 103 ± 14%.
In the same order, the values of `CC(C)[N+](C)(CCOC(=O)C1c2ccccc2Oc2ccccc21)C(C)C` [Propantheline bromide] + CCCCNC(=O)OCC#CI [3-iodo-2-propynyl butylcarbamate (IPBC)] are 78.8 ± 3.2% and 89.1 ± 3.6%.
In the same order, the values of `CC(=O)N[C@@H](CC(C)C)C(=O)O` [N-Acetyl-L-leucine] + CCCCNC(=O)OCC#CI [3-iodo-2-propynyl butylcarbamate (IPBC)] are 86.57 ± 0.16% and 93.8 ± 2.3%.
Turning to `C[C@]12CC[C@@H]3c4ccc(OS(=O)(=O)O)cc4CC[C@H]3[C@@H]1CCC2=O` [Estropipate] + CCCCNC(=O)OCC#CI [3-iodo-2-propynyl butylcarbamate (IPBC)], the growth yield reads like this: (40 h) 87 ± 1.6%; (72 h) 89.7 ± 2%.
In the same order, the values of `Oc1c(Cl)cc(Cl)c(Cl)c1Cc1c(O)c(Cl)cc(Cl)c1Cl` [Hexachlorophene] + CCCCNC(=O)OCC#CI [3-iodo-2-propynyl butylcarbamate (IPBC)] are 19.4 ± 4.8% and 80.2 ± 2.6%.
In the same order, the values of `CC(C)C(=O)OCC(=O)[C@@]12O[C@H](C3CCCCC3)O[C@@H]1C[C@H]1[C@@H]3CCC4=CC(=O)C=C[C@]4(C)[C@H]3[C@@H](O)C[C@@]12C` [Ciclesonide] + CCCCNC(=O)OCC#CI [3-iodo-2-propynyl butylcarbamate (IPBC)] are 107 ± 6.8% and 103 ± 5.8%.
The matching figures for `CC(C)CC(=O)N[C@H](C(=O)N[C@H](C(=O)N[C@@H](CC(C)C)[C@@H](O)CC(=O)N[C@@H](C)C(=O)N[C@@H](CC(C)C)[C@@H](O)CC(=O)O)C(C)C)C(C)C` [Pepstatin A] + CCCCNC(=O)OCC#CI [3-iodo-2-propynyl butylcarbamate (IPBC)]: 96.4 ± 11% and 103 ± 6.7%.
Consider `CN[C@@H]1[C@H](O[C@H]2[C@H](O[C@H]3[C@H](O)[C@@H](O)[C@H](N=C(N)N)[C@@H](O)[C@@H]3N=C(N)N)O[C@@H](C)[C@]2(O)C=O)O[C@@H](CO)[C@H](O)[C@H]1O` [Streptomycin sulfate] + CCCCNC(=O)OCC#CI [3-iodo-2-propynyl butylcarbamate (IPBC)], for which the growth yield (40 h) was determined as 101 ± 3.8% and the growth yield (72 h) amounted to 99.9 ± 1.1%.
In the same order, the values of `O=C(O)Cc1ccccc1Nc1c(Cl)cccc1Cl` [Diclofenac sodium] + CCCCNC(=O)OCC#CI [3-iodo-2-propynyl butylcarbamate (IPBC)] are 44.79 ± 0.32% and 74.7 ± 1.5%.
The matching figures for `O=C(O)COC(=O)Cc1ccccc1Nc1c(Cl)cccc1Cl` [Aceclofenac] + CCCCNC(=O)OCC#CI [3-iodo-2-propynyl butylcarbamate (IPBC)]: 79.9 ± 0.48% and 95.9 ± 1.7%.
In the same order, the values of `Cc1ccc(Cl)c(Nc2ccccc2C(=O)O)c1Cl` [Meclofenamic acid sodium salt monohydrate] + CCCCNC(=O)OCC#CI [3-iodo-2-propynyl butylcarbamate (IPBC)] are 71.3 ± 1.4% and 85.3 ± 1.8%.
Consider `O=C(CCCCCCC(=O)Nc1ccccc1)NO` [Vorinostat] + CCCCNC(=O)OCC#CI [3-iodo-2-propynyl butylcarbamate (IPBC)], for which the growth yield is, setting by setting: (40 h) 107 ± 9.5%; (72 h) 99.5 ± 3.9%.
In the same order, the values of `COc1cc2nc(N3CCN(C(=O)c4ccco4)CC3)nc(N)c2cc1OC` [Prazosin hydrochloride] + CCCCNC(=O)OCC#CI [3-iodo-2-propynyl butylcarbamate (IPBC)] are 84.82 ± 0.32% and 92.6 ± 1.1%.
In the same order, the values of `CN(C)CCC=C1c2ccccc2C=Cc2ccccc21` [Cyclobenzaprine hydrochloride] + CCCCNC(=O)OCC#CI [3-iodo-2-propynyl butylcarbamate (IPBC)] are 65.1% and 88.41 ± 0.73%.
Consider `OCCOCCN1CCN(C2=Nc3ccccc3Sc3ccccc32)CC1` [Quetiapine hemifumarate] + CCCCNC(=O)OCC#CI [3-iodo-2-propynyl butylcarbamate (IPBC)], for which the growth yield reads like this: (40 h) 72.75 ± 0.64%; (72 h) 85.7 ± 3.2%.
The matching figures for `OCCN1CCN(CC/C=C2/c3ccccc3Sc3ccc(Cl)cc32)CC1` [Zuclopenthixol dihydrochloride] + CCCCNC(=O)OCC#CI [3-iodo-2-propynyl butylcarbamate (IPBC)]: 4.92 ± 0.16% and 3.57 ± 0.21%.
The matching figures for `CN(C)CCOC1=Cc2ccccc2Sc2ccc(Cl)cc21` [Zotepine] + CCCCNC(=O)OCC#CI [3-iodo-2-propynyl butylcarbamate (IPBC)]: 38.6 ± 0.16% and 97.7%.
The matching figures for `CN(C)CCOC(c1ccc(Cl)cc1)c1ccccn1` (stereo not drawn) [Carbinoxamine maleate salt] + CCCCNC(=O)OCC#CI [3-iodo-2-propynyl butylcarbamate (IPBC)]: 103 ± 9.4% and 102 ± 4.9%.
As to `CN(C)CC/C=C1/c2ccccc2Sc2ccc(Cl)cc21` [Chlorprothixene hydrochloride] + CCCCNC(=O)OCC#CI [3-iodo-2-propynyl butylcarbamate (IPBC)], the growth yield by setting is: (40 h) 24.5 ± 7.9%; (72 h) 83.6 ± 8.9%.
On to `CN(C)CC/C=C1\c2ccccc2CSc2ccccc21` [Dosulepin hydrochloride] + CCCCNC(=O)OCC#CI [3-iodo-2-propynyl butylcarbamate (IPBC)], for which the growth yield by setting is: (40 h) 77.5%; (72 h) 99 ± 1.1%.
